# Shown is part of a subset that was picked to be rich in hits.
# PKM2 act = PKM2 (human) enzyme activation; P14618; purified PKM2, Kinase-Glo ATP luminescence, activation; response scale: 0% is enzyme alone, no compound; Potency, µM (top dose mostly 57.5 µM), for inactives: top-dose activation, usual class: activators; 260,000 tested, 0.34% active; note: nearly all actives have a fitted effect of over 55% in size
#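 Purified hPK-M2 (>95% pure) converted ADP (0.1 mM final) to ATP with 0.5 mM PEP in 50 mM imidazole pH7.2, KCl, MgCl2, Tween 20, BSA; 1 h at room temperature. ATP detected by Kinase-Glo luminescence.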
# KDM4E inh = inhibitors of human JMJD2E histone demethylase; B2RXH2; Potency, µM (highest dose often 57.1 µM), for the others: at the top dose activity change, negative = inhibition, usual class: inhibitors; AID 2147; 230,000 tested, 1.6% active; JMJD2E catalytic domain, FDH-coupled NADH fluorescence (FDH is formaldehyde dehydrogenase);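 note: 0% = wells with enzyme and -100% = buffer wells without enzyme; nearly all actives have a fitted effect of over 50% in size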
# Target sequence (B2RXH2 1-337 limits assumed): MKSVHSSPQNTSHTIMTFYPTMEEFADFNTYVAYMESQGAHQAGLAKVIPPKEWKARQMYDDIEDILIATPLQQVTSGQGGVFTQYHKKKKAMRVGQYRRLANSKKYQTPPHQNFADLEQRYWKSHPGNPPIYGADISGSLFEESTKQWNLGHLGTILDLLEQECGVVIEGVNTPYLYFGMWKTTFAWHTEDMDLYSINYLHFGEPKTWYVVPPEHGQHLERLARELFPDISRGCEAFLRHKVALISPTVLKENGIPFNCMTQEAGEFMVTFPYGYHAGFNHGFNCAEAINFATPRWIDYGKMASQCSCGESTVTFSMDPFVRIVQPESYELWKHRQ
# RECQ1 helicase = inhibitors of human RECQ1 DNA helicase | P46063 | RECQ1 DNA unwinding, red fluorescence kinetic read | Potency, µM (series often up to 57.3 µM), without a hit: top-dose activity, negative = inhibition, actives largely listed as inhibitors | 240,000 tested, 0.54% active | AID 2549;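 note: plate controls were vehicle for no effect and no enzyme for full effect; nearly all actives have a fitted effect of over 30% in size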
#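 50 nM RECQ1T1 preincubated 15 min with compound in Tris pH 8.0 buffer with MgCl2, DTT, Tween-20 and 2.5 ug/ml poly(dI-dC); started with 200 nM TAMRA/BHQ-2 forked duplex and 2 mM ATP. Unwinding read as fluorescence (525/598 nm), two reads 2 h apart.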
# APE1 inh = blocks human APE1 abasic DNA cleavage. Potency, µM (titrated, usually from 65.8 µM), inactives show at the highest dose activity change, negative = inhibition, most hits filed as inhibitors. P27695. 350,000 tested, 0.35% active. AID 2517. recombinant APE1, TAMRA/BHQ-2 abasic DNA cleavage fluorescence;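 note: plate controls were vehicle for no effect and reference inhibitor for full effect; nearly all actives have a fitted effect of over 55% in size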
# Target sequence (P27695 whole entry, looked up): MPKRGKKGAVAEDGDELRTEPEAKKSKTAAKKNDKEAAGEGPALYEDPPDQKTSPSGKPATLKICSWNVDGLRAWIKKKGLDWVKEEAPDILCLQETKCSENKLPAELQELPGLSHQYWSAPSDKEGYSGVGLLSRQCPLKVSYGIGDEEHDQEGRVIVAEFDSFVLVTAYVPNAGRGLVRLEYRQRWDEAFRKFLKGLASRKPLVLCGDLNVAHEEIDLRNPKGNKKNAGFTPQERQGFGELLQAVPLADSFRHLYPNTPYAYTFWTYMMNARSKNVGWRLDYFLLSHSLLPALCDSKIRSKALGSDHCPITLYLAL
#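 Activity was derived from the fluorescence gain between first and third kinetic reads (60 s intervals, ex 525/em 598 nm) after 50 nM THF-abasic TAMRA/BHQ-2 duplex was added to 0.75 nM APE1 preincubated 15 min with compound.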
# BLM helicase inh = blocks DNA unwinding by human BLM helicase. recombinant BLM DNA unwinding, fluorescence dequenching. Potency, µM (highest dose often 56.1 µM), for the others: at the top dose activity change, negative = inhibition, usual class: inhibitors. 350,000 tested, 0.2% active. AID 2528;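 note: plate controls were vehicle for no effect and no enzyme for full effect; nearly all actives have a fitted effect of over 35% in size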
# * hit, by the source's call; i = inactive; ? = inconclusive; . = no result given; [ ] = dose if it differs, or a comment. Unless noted, calls come from the whole dose curve; as a rule, active = well fitted curve in the direction sought with a large enough effect; inconclusive = small, poorly fitted or top-dose-only effect, or another doubt; inactive = no such curve, though single readings can be large; an effect the other way counts as inactive or inconclusive. Unless noted, % is set by controls: 0 for no effect and ±100 for the full control effect; potency is the fitted concentration of half-maximal effect.
SMILES,PKM2 act,KDM4E inh,RECQ1 helicase,APE1 inh,BLM helicase inh
CCc1ccc(S(=O)(=O)c2nnn3c2nc(NCCNC(C)=O)c2ccccc23)cc1,11.2µM*,?,-21.4%,14.5%,-4.2%
N#Cc1ccc(C(=O)Nc2ccc(Cl)c(-c3nc4cc(Cl)ccc4o3)c2)c(F)c1,.,.,.,.,-5.1%
CCN(CC)Cc1cc(C(=O)O)c(C)o1,3.2%,12.7%,15.7%,6.8%,-7.4%
Cn1c(=O)n(Cc2ccccc2F)c2ccccc21,0.6%,2.5%,18.5%,-1.7%,-2.9%
COc1cc([N+](=O)[O-])cc(/C=N/NC(=O)c2ccc(C)nc2)c1O,-1.4%,14.1µM*,-1.1%,-0.2%,-19.7%
c1ccc(N2CCN(c3nc(-c4cccs4)nc4ccccc34)CC2)cc1,-1.6%,?,-4.2%,?,-6.3%
CCCn1c(CNC(=O)c2ccc(F)cc2)nc2ccccc21,.,.,.,.,2.0%
COc1ccccc1CNc1ncnc2ccc(-c3ccccc3OC)cc12,.,.,-18.3%,0.4%,-9.8%
O=C(COc1cccc(C(F)(F)F)c1)N1CCN(c2ccc(O)cc2)CC1,22.0%,?,-5.2%,-8.3%,-1.2%
COCCN(C(=O)COC(=O)c1cc2c(s1)CCC2)c1c(N)n(Cc2ccccc2)c(=O)[nH]c1=O,.,.,.,0.752µM*,.
O=C1C2=CC[C@@H]3C(=O)N(c4ccc(F)cc4F)C(=O)[C@H]3[C@H]2[C@H](O)[C@H]2O[C@H]12,.,.,-4.3%[11.5 µM],1.2%[12.4 µM],-1.5%[12.4 µM]
CC(=O)c1cc(C)oc1C,.,.,0.6%,1.3%,.
O=C(C[C@H]1C/C=C\CC[C@@H](Cc2ccc(F)cc2)C(=O)OCCNC1=O)NCCO,.,.,.,10.6µM*,.
O=C(CCc1ccccc1)NCC(=O)N/N=C/c1ccc(O)cc1O,-1.0%,6.31µM*,2.3%,0.0%,-1.5%
C[C@@H]1Cc2c(O)c(O)cc(O)c2C(=O)O1,-9.1%,2µM*,i,?,0.6%
CCNc1nc(NCC)n2c(SCC(=O)Nc3cccc(F)c3)nnc2n1,.,.,.,11.9µM*,.
CS(=O)(=O)c1ccc(NCCc2ccccn2)c([N+](=O)[O-])c1,14.1µM*,.,.,31.9%,-1.7%
C[C@H]1Cc2c(COc3ccccc3)nc3c(c2CO1)CN(C(=O)C1CC1)CC3,-1.3%[11.5 µM],2.8%[11.4 µM],-7.8%[11.5 µM],-1.4%[12.4 µM],-3.6%[12.4 µM]
Cc1ccc(OCCn2cc(/C=N/NC(=O)c3ccncc3)c3ccccc32)cc1,-0.1%,-4.1%,25.1µM*,-6.5%,-1.6%
COc1cccc(/C=N/Nc2nccnc2Cl)c1O,-63.8%,?,i,-5.0%,-6.0%
O=C(CN1C(=O)S/C(=C\c2cc(Cl)c(O)c(Cl)c2)C1=O)Nc1ccccc1,-7.7%,.,.,-11.1%,-5.7%
Cc1cc(C)nc(SCc2ccc(C(=O)NN=C3CCCC3)cc2)n1,9.2%,22.9%,-6.6%,-8.1%,-3.2%
Cn1c(SCC(=O)Nc2nccs2)nnc1-c1ccc(S(=O)(=O)N2CCCC2)cc1,8.1%,4.5%,i,0.5%,-0.8%
COC(=O)c1ccccc1S(=O)(=O)N1CCc2nc(-c3ccc(OC)cc3C)c3c(c2C1)CO[C@@H](c1ccccc1)C3,-2.8%[11.5 µM],-1.9%[11.4 µM],-11.0%[11.5 µM],1.3%[12.4 µM],-4.0%[12.4 µM]
Cc1ccc(C(=O)NCCn2c(N)c(C#N)c3nc4ccccc4nc32)cc1,?,?,-8.1%,-4.5%,-9.3%
SMILES,PKM2 act,KDM4E inh,RECQ1 helicase,APE1 inh,BLM helicase inh
COc1cc(/C=N\Nc2nc(-c3ccc(C)cc3)c(NC(C)=O)s2)ccc1O,17.8µM*,?,i,12.1%,-4.7%
N#CCC(N)=C(C#N)C#N,-5.3%,7.94µM*,12.1%,16.3%,-13.9%
CCSc1n[nH]c(=S)s1,-37.4%,25.1µM*,-1.2%,-3.7%,-6.3%
COc1cc(C2CC(=O)Nc3cc4c(cc32)OCO4)cc(OC)c1O (stereo not drawn),.,.,.,.,-0.5%
N#C/C(=C\c1ccc(OC(=O)c2ccc(Cl)s2)cc1)c1nc2ccccc2[nH]1,-1.0%,?,0.9%,0.9%,-9.2%
CCCCC(CC)COCC1CO1 (stereo not drawn),.,.,-14.7%,13.6%,.
O=C(C1CCCCC1)N(CCN1CCN(c2ccccc2CO)CC1)c1ccccn1,.,.,i,-2.2%,.
CN(C)c1ccc(/C=C/c2ccc3ccccc3[n+]2C)cc1,-31.9%,-20.6%,?,-1.7%,?
Cc1nc2cc(NC(=O)N3CCN(c4ccccn4)CC3)ccc2o1,-0.6%,?,-6.0%,3.1%,2.2%
COc1ccccc1NS(=O)(=O)c1cc(NC(=O)c2ccc(=O)[nH]c2)ccc1N1CCOCC1,-4.6%,-5.1%,i,-0.7%,0.0%
COc1cc(CC(=O)OCC(=O)Nc2ccc(S(=O)(=O)N3CCCC3)cc2)cc(OC)c1OC,20µM*,-8.3%,i,-5.0%,-1.1%
COc1c(O)cc2oc3cc(O)c(CC=C(C)C)c(O)c3c(=O)c2c1CC=C(C)C,.,1.0%,-12.9%,-5.9%,-20.7%
Cc1nnc(SCc2nc3scc(-c4ccccc4)c3c(=O)[nH]2)s1,28.2µM*,5.7%,-0.7%,0.2%,-5.3%
Nc1ccccc1Sc1nc2ccccc2[nH]1,1.8%,12.6µM*,-7.3%,6.8%,-0.8%
COc1cc(/C=C2/SC(=S)N(c3c(C)n(C)n(-c4ccccc4)c3=O)C2=O)ccc1O,-9.8%,5.5%,22.4µM*,-10.1%,-8.8%
CCNc1nc(NCC)n2c(SCC(=O)Nc3cccc(Cl)c3)nnc2n1,.,.,.,26.7µM*,.
O=C(O)C1Nc2c(cccc2C(F)(F)F)C2C=CCC12 (stereo not drawn),.,.,.,16.8µM*,-7.1%
c1ccc(Cn2c(SCc3cn4cccnc4n3)nnc2-c2ccco2)cc1,?,?,10.6%,-1.1%,3.0%
COc1ccc2cc3c(N)nn(C(=O)c4ccccc4Cl)c3nc2c1,20µM*,3.9%,-1.0%,6.8%,-3.8%
CN=C1N[C@H](c2ccccc2)N(c2ccccc2)S1,.,7.94µM*,i,-7.4%,-0.7%
CCNc1nc(NCC)n2c(SCC(=O)Nc3ccccc3C(F)(F)F)nnc2n1,.,.,.,21.2µM*,.
CCn1cc([N+](=O)[O-])c(C(=O)N2N=C(c3ccc(Cl)c(Cl)c3)CC2c2ccccc2O)n1 (stereo not drawn),22.4µM*,6.2%,-3.7%,-8.0%,-13.6%

# From PubChem BioAssay
